Test results: PubChem BioAssay AID720650 (Broad Institute, 2013)
Values without a mark were called inactive. Activity calls are given as the source filed them. No rule for the calls is given here.

Experiment: C difficile toxins, biochemical counterscreen, UDPG substrate absence, confirmatory dose response (AID 720650)
Conditions: series mostly up to 19.5 µM

With CCC(=O)Nc1ccc2c(c1)OC[C@@H](C)N(C(=O)NC(C)C)C[C@H](C)[C@H](OC)CN(C)C2=O as the molecule, how does the AC50 read?
The AC50 was “inactive”.

For COc1ccccc1-n1c(CCC(=O)O)ccc1-c1ccccc1, which AC50 is on record?
Its AC50 is “inactive”.

With S=c1[nH]nc(-c2ccccn2)n1/N=C/c1ccc(Cl)cc1 as the molecule, how does the AC50 read?
Its AC50 is “inactive”.

Which AC50 does the source give for COc1ccc(C(NC(C)=O)c2cc(Cl)c3cccnc3c2O)cc1 (configuration not stated) here?
Its AC50 is “inactive”.

For O=C(O)c1ccc(-c2nnc(-c3ccccc3)o2)cc1, which AC50 is on record?
Its AC50 is “inactive”.

With COc1cccc(C(CNc2ccc(S(=O)(=O)N3CCN(C)CC3)cc2[N+](=O)[O-])N(C)C)c1 (configuration not stated) as the molecule, how does the AC50 read?
The AC50 was “inactive”.

Which AC50 does the source give for Oc1ccc2c(ccc3[nH]cnc32)c1 here?
The AC50 was 20.8 µM (active).

Which AC50 does the source give for O=C(O)c1ccc(-c2ccc(O)c(F)c2)cc1 here?
Its AC50 is 13.5 µM (active).

Which AC50 does the source give for CC(C)(C)N1[C@@H](CC(=O)O)c2cc(C(F)(F)F)ccc2S1(=O)=O here?
Its AC50 is “inactive”.

For O=C(N/N=C/c1cccc([N+](=O)[O-])c1)c1ccc(Br)cc1, which AC50 is on record?
Its AC50 is “inactive”.

For CCOc1ccc2c(C)nc(NC3=NC(C)(C)C=C(C)N3)nc2c1, which AC50 is on record?
Its AC50 is “inactive”.

With Nc1ccc(C(=O)c2ccc3c(c2)OCCO3)cc1N as the molecule, how does the AC50 read?
The AC50 was 11.9 µM (active).

With O=C(CNS(=O)(=O)c1ccc([N+](=O)[O-])cc1)N/N=C\c1ccc(O)cc1 as the molecule, how does the AC50 read?
The AC50 was 13.2 µM (active).

With Cc1ccc(S(=O)(=O)Nc2cccnc2Oc2ccc(Cl)cc2)cc1 as the molecule, how does the AC50 read?
The AC50 was “inactive”.

For Oc1ccc(/C=N/N2CCN(Cc3ccccc3)CC2)cc1, which AC50 is on record?
The AC50 was greater than 39 µM.

For CC[n+]1ccc(/C=C/c2ccc(N(C)C)cc2)c2ccccc21, which AC50 is on record?
Its AC50 is 11.7 µM (active).

For Cc1n[nH]c(=O)nc1Nc1ccc(O)cc1, which AC50 is on record?
Its AC50 is 11.8 µM (active).
